Results on 17 compounds are retold here after PubChem BioAssay (NCI).

The panel holds about 83,000 compounds, 20% with a hit somewhere; the sample as a whole holds those more often.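 Growth was measured after 48 h exposure to one concentration of compound in 96-well plates. Values under 10 count as active.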 Unmarked numbers belong to inactive results. Activity calls are given as the source filed them.

Test systems include NCI-H23 lung; NCI-H226 lung; NCI-H322M lung; HOP-62 NSCLC; NCI-H460 lung; HOP-92 NSCLC; NCI-H522 lung; A549/ATCC NSCLC; 786-0 renal; COLO 205 colon.
Assay in all cases: NCI-60 one-dose screen, 48 h (100 = growth as untreated, 0 = no growth, -100 = all killed)
What all share (conditions): 10 µM unless noted

Take `O=C1CC(c2ccc(Cl)cc2)c2ncn(-c3cccc(Cl)c3)c2N1` (stereo not given): the growth in the assay with NCI-H23 lung was 72%; with NCI-H226 lung, 71%; with NCI-H322M lung, 91.6%; in the assay with HOP-62 NSCLC, 51.2%; in the assay on NCI-H460 lung, 34%; in the assay on HOP-92 NSCLC, 60.8%. Also, the growth was 27.6% in the assay with NCI-H522 lung, 45.2% in the assay on A549/ATCC NSCLC, 55% with 786-0 renal and 97.7% in the assay on COLO 205 colon.
As to `CO[C@H]1C[C@@H]2CC[C@@H](C)[C@@](O)(O2)C(=O)C(=O)N2CCCC[C@H]2C(=O)O[C@H]([C@H](C)C[C@@H]2CC[C@@H](OCCO)[C@H](OC)C2)CC(=O)[C@H](C)/C=C(\C)[C@@H](O)[C@H](OC)C(=O)[C@H](C)C[C@H](C)\C=C/C=C/C=C/1C`, the growth in the assay with NCI-H23 lung is 54.9%; in the assay with NCI-H226 lung, 48.7%; with NCI-H322M lung, 44.9%; in the assay with HOP-62 NSCLC it was 41.2%; with NCI-H460 lung, 43.2%; in the assay with HOP-92 NSCLC, 45.7%. The growth is 48.7% with NCI-H522 lung, 44.6% in the assay on A549/ATCC NSCLC, 52.6% in the assay with 786-0 renal and 55.8% with COLO 205 colon.
For the compound `O=C1OCC2=C1C(c1cccc(F)c1)c1cc3c(cc1N2CCO)OCCO3` (stereo not given), the growth in the assay with NCI-H23 lung was 25.4%; in the assay on NCI-H226 lung, 26.2%; with NCI-H322M lung, 45.3%; in the assay on HOP-62 NSCLC it was 30.5%; in the assay with NCI-H460 lung, 9.42% (active); in the assay with HOP-92 NSCLC, 66.6%. Further, the growth in the assay with NCI-H522 lung is 17.1%; with A549/ATCC NSCLC, 18.1%; in the assay with 786-0 renal, 26.4%; in the assay with COLO 205 colon, -5.04% (active).
Regarding `CNC(=O)c1cc(Oc2cccc3nc(Nc4ccc(Oc5ccccc5)cc4)ccc23)ccn1`, the growth in the assay on NCI-H23 lung was 78%; in the assay on NCI-H226 lung, 66%; with NCI-H322M lung it was 99.9%; in the assay with HOP-62 NSCLC, 92%; with NCI-H460 lung it was 61.9%; with HOP-92 NSCLC, 71.2%. Also, the growth is 62.7% in the assay on NCI-H522 lung, 58.3% with A549/ATCC NSCLC, 72.5% in the assay with 786-0 renal and 46% in the assay with COLO 205 colon.
With `CCCCCCCC12Cc3ccccc3C1=Nc1c(c3ccccc3n1C)C2=O` (stereo not given), the growth in the assay with NCI-H23 lung was 84.8%; in the assay with NCI-H226 lung it was 77.8%; in the assay with NCI-H322M lung, 88.4%; in the assay on HOP-62 NSCLC, 84%; in the assay on NCI-H460 lung, 92.7%; in the assay on HOP-92 NSCLC, 93.4%. The growth is 48.1% in the assay with NCI-H522 lung, 75.5% with A549/ATCC NSCLC, 105% with 786-0 renal and 112% in the assay on COLO 205 colon.
Regarding `Nc1cc(C(F)(F)F)c(-c2cc(N3CCOCC3)nc(N3CCOCC3)n2)cn1`, the growth in the assay on NCI-H23 lung is -11.8% (active); in the assay on NCI-H226 lung, -10.6% (active); with NCI-H322M lung it was -18.3% (active); with HOP-62 NSCLC it was -40.8% (active); with NCI-H460 lung, -12.9% (active); in the assay on HOP-92 NSCLC, -42.2% (active). For the same compound, the growth in the assay on NCI-H522 lung is -51.7% (active); in the assay with A549/ATCC NSCLC, -44.8% (active); in the assay with 786-0 renal, -9.19% (active); in the assay with COLO 205 colon, -61.3% (active).
As for `CN[C@@H]1C[C@H]2O[C@@](C)([C@@H]1OC)n1c3ccccc3c3c4c(c5c6ccccc6n2c5c31)C(=O)N[C@H]4O`, the growth with NCI-H23 lung was -48.8% (active); in the assay with NCI-H226 lung it was -47.1% (active); with NCI-H322M lung, -25.8% (active); with HOP-62 NSCLC it was -60.8% (active); in the assay on NCI-H460 lung, -63.7% (active); in the assay with HOP-92 NSCLC it was -9.92% (active). Also, the growth in the assay with NCI-H522 lung was -37.2% (active); with A549/ATCC NSCLC it was -36.8% (active); with 786-0 renal, -87.5% (active); in the assay on COLO 205 colon, -80.8% (active).
As for `N#CCNC(=O)c1ccc(-c2ccnc(Nc3ccc(N4CCOCC4)cc3)n2)cc1`, the growth in the assay with NCI-H23 lung is 29.6%; in the assay on NCI-H226 lung, -3.52% (active); in the assay on NCI-H322M lung it was 39.2%; in the assay on HOP-62 NSCLC it was 4.27% (active); in the assay on NCI-H460 lung, 6.81% (active); in the assay on HOP-92 NSCLC, 46.9%. Further, the growth in the assay with NCI-H522 lung is 4.57% (active); in the assay on A549/ATCC NSCLC it was 13.4%; in the assay with 786-0 renal, 4.83% (active); with COLO 205 colon it was 2.5% (active).
In the case of `Cn1ccnc1C(=O)/C=C/c1ccc(CC(=O)Nc2ccc(S(F)(F)(F)(F)F)cc2)cc1`, the growth in the assay with NCI-H23 lung is -12.7% (active); with NCI-H226 lung, -15.3% (active); in the assay on NCI-H322M lung, -5.16% (active); with HOP-62 NSCLC, -73% (active); in the assay on NCI-H460 lung, -37.9% (active); in the assay with HOP-92 NSCLC, 5.09% (active). The growth with NCI-H522 lung was -51.1% (active); with A549/ATCC NSCLC, -33.7% (active); with 786-0 renal, -82.7% (active); with COLO 205 colon it was -55.2% (active).
As for `COc1ccc2c(CCC(c3ccccc3)c3ccccc3)c3[n+](cc2c1OC)CCc1cc2c(cc1-3)OCO2`, the growth in the assay on NCI-H23 lung is 0.765% (active); in the assay with NCI-H226 lung, 24.7%; in the assay on NCI-H322M lung, 33.1%; in the assay on HOP-62 NSCLC, 9.37% (active); in the assay on NCI-H460 lung, -3.4% (active); in the assay on HOP-92 NSCLC, -9.89% (active). The growth is -0.122% (active) in the assay with NCI-H522 lung, 15.7% with A549/ATCC NSCLC, 14.8% with 786-0 renal and -58.8% (active) in the assay on COLO 205 colon.
For `Cc1cnc(Nc2ccc(OCCN3CCCC3)cc2)nc1Nc1cccc(S(=O)(=O)NC(C)(C)C)c1`, the growth in the assay with NCI-H23 lung was 15.8%; in the assay on NCI-H226 lung, -61.9% (active); with NCI-H322M lung it was 28%; in the assay on HOP-62 NSCLC, -8.87% (active); in the assay on NCI-H460 lung, 10.4%; in the assay with HOP-92 NSCLC, -72.1% (active). Besides, the growth with NCI-H522 lung was -46.4% (active); with A549/ATCC NSCLC it was -53.6% (active); in the assay with 786-0 renal it was -84.8% (active); with COLO 205 colon, -67.6% (active).
As for `COc1cc(C2CC(c3ccc(Cl)cc3)=NN2c2ccc(Cl)cc2)cc(OC)c1OC` (stereo not given), the growth in the assay with NCI-H23 lung is 97.4%; in the assay with NCI-H226 lung it was 88.4%; with NCI-H322M lung, 91.1%; in the assay on HOP-62 NSCLC it was 100%; with NCI-H460 lung it was 97.1%; in the assay with HOP-92 NSCLC it was 57.7%. The growth with NCI-H522 lung is 88.9%; in the assay with A549/ATCC NSCLC it was 93.9%; in the assay with 786-0 renal it was 98.8%; with COLO 205 colon, 91.4%.
As for `O=C1CSC(c2c(F)cccc2Cl)N1NC(=O)C(O)(c1ccccc1)c1ccccc1` (stereo not given), the growth was 98.7% with NCI-H23 lung; 95.3% in the assay with NCI-H226 lung; 102% with NCI-H322M lung; 86.8% in the assay with HOP-62 NSCLC; 113% with NCI-H460 lung; 86.3% in the assay with HOP-92 NSCLC. Also, the growth in the assay with NCI-H522 lung is 88.4%; with A549/ATCC NSCLC it was 96.2%; in the assay on 786-0 renal it was 97%; in the assay on COLO 205 colon, 104%.
As for `Nc1c2c(c(O)c3c1=C(CO)C=N3)=NCCS2=O` (stereo not given), the growth is -33.4% (active) in the assay with NCI-H23 lung; -52.2% (active) in the assay with NCI-H226 lung; -95.1% (active) in the assay with NCI-H322M lung; -52.7% (active) in the assay on HOP-62 NSCLC; -61.7% (active) in the assay on NCI-H460 lung; -54.3% (active) in the assay on HOP-92 NSCLC. Further, the growth in the assay on NCI-H522 lung is -46.9% (active); with A549/ATCC NSCLC, -42.4% (active); in the assay with 786-0 renal, 36.1%; in the assay with COLO 205 colon, -75.1% (active).
For `C[C@@H](Oc1cc(C(=O)Nc2ccc(C(=O)N3CCN(C)CC3)cc2)nnc1N)c1c(Cl)ccc(F)c1Cl`, the growth is 62.6% with NCI-H23 lung; 66.9% in the assay on NCI-H226 lung; 92.9% in the assay with NCI-H322M lung; 64.8% with HOP-62 NSCLC; 79.8% with NCI-H460 lung; 48.3% in the assay with HOP-92 NSCLC. Besides, the growth in the assay with NCI-H522 lung was 71.1%; in the assay with A549/ATCC NSCLC it was 55.8%; with 786-0 renal it was 67.4%; in the assay on COLO 205 colon, 55.1%.
In the case of `Cc1ccc(-[n+]2c3cc(N)c(C)cc3nc3cc(C)c(Nc4ccccc4)cc32)cc1`, the growth with NCI-H23 lung is -74.4% (active); in the assay on NCI-H226 lung, -67% (active); in the assay with NCI-H322M lung it was -53.1% (active); in the assay on HOP-62 NSCLC it was -64.9% (active); in the assay on NCI-H460 lung, -48.2% (active); in the assay with HOP-92 NSCLC, -60.5% (active). Also, the growth is -48.8% (active) in the assay with NCI-H522 lung, -18.9% (active) with A549/ATCC NSCLC, -93% (active) in the assay with 786-0 renal and -94.9% (active) in the assay with COLO 205 colon.
As to `C=CC(=O)Nc1cccc(Nc2nc(Nc3ccc(N4CCN(C(C)=O)CC4)cc3OC)ncc2C(F)(F)F)c1`, the growth is 26.7% with NCI-H23 lung; 26.8% with NCI-H226 lung; -28.9% (active) in the assay with NCI-H322M lung; 27.6% in the assay on HOP-62 NSCLC; 9.55% (active) in the assay with NCI-H460 lung; -18.1% (active) in the assay on HOP-92 NSCLC. For the same compound, the growth in the assay with NCI-H522 lung was -12% (active); in the assay on A549/ATCC NSCLC, 5.15% (active); in the assay on 786-0 renal, 8.43% (active); in the assay with COLO 205 colon, -37.4% (active).
